hcDAF12 agonist: H. contortus DAF-12 nuclear receptor activators, primary screen, cell-based, luminescence, HEK293, lit1-tk-luc reporter; HEK293 hcDAF-12 lit1-tk-luc reporter; 0% DMSO, 100% Δ7-dafachronic acid; activation, % at 6.8 µM; 370,000 compounds, 1.4% hits;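 active means activation above the mean of all tested compounds plus 3 SD, cut at about 5.5% in these data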
DAX1 inh-1: DAX1 (NR0B1) inhibitors, primary screen, cell-based, HEK293, Gal4-DAX1, luciferase luminescence | Nuclear receptor subfamily 0 group B member 1 (Homo sapiens), P51843 | HEK293 Gal4-DAX1 luciferase reporter | inhibition, % at 6.75 µM | 340,000 compounds, 0.99% hits | AID 504766, 2011;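 active means inhibition above the mean over all tested compounds plus 3 SD, cut at about 4.2% in these data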;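 further: inhibition shows as a rise in luminescence from relieved DAX1 repression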
Target sequence (P51843 207-470 limits assumed): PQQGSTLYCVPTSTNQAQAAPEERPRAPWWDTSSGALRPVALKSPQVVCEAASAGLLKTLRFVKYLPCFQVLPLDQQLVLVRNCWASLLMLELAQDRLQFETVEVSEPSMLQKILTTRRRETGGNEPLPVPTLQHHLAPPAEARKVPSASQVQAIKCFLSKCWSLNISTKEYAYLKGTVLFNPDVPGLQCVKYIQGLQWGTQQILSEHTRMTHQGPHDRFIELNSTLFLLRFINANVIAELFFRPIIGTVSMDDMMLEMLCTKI
SMARCA2 act: SMARCA2 (BRM) function activators, primary screen, cell-based, luminescence, high throughput | MG213 cells, MMTV-luciferase reporter, dexamethasone, overnight | activation, % at 9.1 µM | 370,000 compounds, 1% hits | AID 652017, 2013; in the data active means activation above about 7.8%
hgDAF12 agonist: H. glycines DAF-12 receptor agonists, primary screen, cell-based, luminescence, HEK293, GAL4 fusion, UAS-luciferase; Nuclear hormone receptor DAF-12 (Heterodera glycines), GAL4 fusion; HEK293 GAL4-hgDAF12 UAS-luciferase reporter, agonist luminescence; normalized to butyrate control; activation, % at 6.8 µM; 370,000 compounds, 1.8% hits; AID 687014, 2013;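 active means activation above a cutoff set at the mean of all screened compounds plus 3 SD, cut at about 10% in these data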
DAX1 inh-2: DAX1 (NR0B1) inhibitors on StAR promoter, primary screen, cell-based, luminescence, SF-1 (NR5A1), full-length DAX-1; AID 652010, 2013; HEK293T StAR-luciferase reporter, SF-1/DAX-1 repression relief; inhibition, % at 6.8 µM; 370,000 compounds, 1.1% hits;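 active means inhibition above the mean over all tested compounds plus 3 SD, cut at about 3.6% in these data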;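 further: higher inhibition means more luminescence from relief of DAX-1 repression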
ssDAF-12 act: S. stercoralis DAF-12 nuclear receptor activators, primary screen, cell-based, luminescence, HEK293, GRIP1 co-expression, lit1-tk-luc | Nuclear hormone receptor DAF-12 (Strongyloides stercoralis) | activation, % at 6.8 µM | HEK293 ssDAF-12/GRIP1 lit1-tk-luc reporter; % of 3 µM dafachronic acid response | 370,000 compounds, 1% hits;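 active means activation above the mean over all tested compounds plus 3 SD, cut at about 0.9% in these data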
Each line names hits and unclear results; the compound was inactive in the other large screens. An excerpt weighted towards active compounds, which were near 4.8% of everything screened.

FC(F)(F)c1cnc(Oc2cccc3ccccc23)c(Cl)c1	ssDAF-12 act 1.0
O=C(OCC#CCSc1nnc(-c2ccccc2)o1)c1ccc(F)cc1	none (no result: DAX1 inh-1, SMARCA2 act, DAX1 inh-2)
CC(=O)/C=C1/C(=O)Nc2ccccc21	hcDAF12 agonist 6.0
Cc1ccc(O)c(C2=Nc3ccccc3N=C(c3cccs3)C2)c1	none
O=C(Nc1nc2c(s1)CCCC2)C1COc2ccccc2O1 (stereo not given)	DAX1 inh-2 4.4
Cn1nc(C(=O)Nc2ccc3c(c2)OCO3)c2ccccc2c1=O	ssDAF-12 act 2.4
CSc1n[nH]c(-c2cccs2)n1	none (no result: DAX1 inh-1)
C[C@H]1[C@H](c2ccccc2)OC(O)([C@H](Cc2ccccc2)NC(=O)OC(C)(C)C)CN1C (stereo not given in full)	none (no result: DAX1 inh-1, SMARCA2 act, DAX1 inh-2)
N=c1ccn(O)cc1CCc1ccccc1	DAX1 inh-1 5.8
COc1ccc(-c2ccnc3ncnn23)cc1	none
CC(=O)Nc1ccc(N2C(=O)CC(Sc3nc4ccccc4s3)C2=O)cc1 (stereo not given)	ssDAF-12 act 3.9
O=C(/C=C/c1cccs1)Nc1ccc([N+](=O)[O-])cc1	none
O=C1N(Cc2ccccc2)c2ccccc2C12CCCc1sc(CCc3ccccc3)nc12 (stereo not given)	none (no result: DAX1 inh-1)
COC(=O)C1=C(C)N(C)C(=NCC2CC2)NC1c1ccccc1 (stereo not given)	none (no result: DAX1 inh-1)
COC(=O)[C@]12C[C@H](CC(=O)N3CCC(c4ccccc4)CC3)C(=O)N(CCc3ccc(OC)c(OC)c3)C1=C[C@H](C(C)C)O[C@@H]2C1CC1	none (no result: DAX1 inh-1)
C[C@@H]1COc2cc(NCCO)ccc2S(=O)(=O)N1	none (no result: DAX1 inh-1)
O=C(CSc1nc2ncccc2[nH]1)N1CCOCC1	none (no result: DAX1 inh-1)
CC(C)(C)NS(=O)(=O)c1ccc(NC(=O)Cc2ccccc2[N+](=O)[O-])cc1	none
C=CCNC(=O)c1ccc(CSc2nc3ccccc3s2)cc1	hcDAF12 agonist 5.7
Cc1cc(C)n2c(SCC#N)nnc2n1	DAX1 inh-1 4.6
N#Cc1ccc(Cn2nnc(-c3ccc(N4CCOCC4)cc3)n2)cc1	none (no result: DAX1 inh-1)
COc1ccc(C(C)(C)C)cc1NC(=O)c1ccc2c(c1)SC1=NS(=O)(=O)CCN12	none
C/C(=N\OCC(=O)OCC(=O)NCc1ccccc1)c1ccc2c(c1)OCO2	DAX1 inh-2 3.9
CCOC(=O)CC(=O)CSc1nc(-c2cccnc2)ccc1C#N	none
CCC1(c2ccc(Cl)cc2)NC(=S)N(c2ccccc2)N1 (stereo not given)	hcDAF12 agonist 5.7
CCCOc1ccc(C(=O)CCNc2cccc(Cl)c2)cc1	ssDAF-12 act 1.4
NS(=O)(=O)c1cccc(NC(=O)c2cc(=O)c3ccccc3o2)c1	DAX1 inh-1 4.8
COc1ccccc1OCc1nc2ccccc2[nH]1	DAX1 inh-1 7.3
O=C(OC12CCCN(C1)/C(=C/c1cccnc1)C2)C1CCCCC1 (stereo not given)	none (no result: DAX1 inh-1)
N#CCSc1nc2ccccc2o1	none
Cc1ccccc1NC(=O)C1COc2ccccc2O1 (stereo not given)	none
CC(Sc1nnc(COc2ccccc2)n1Cc1ccccc1)C(=O)O (stereo not given)	ssDAF-12 act 0.9
COc1ccc(O)c(/C=C(\C#N)C(=O)Nc2cccnc2)c1	none
Cc1ccc(/C=C/C(=O)c2ccc(O)cc2)cc1	DAX1 inh-1 4.4, hgDAF12 agonist 11.0
CC(C)c1ccc(NC(=O)C2CC3CCC2C3)cc1 (stereo not given)	DAX1 inh-1 6.0
Cc1csc2ncc(C(=O)Nc3ccccc3F)c(=O)n12	hcDAF12 agonist 6.2
Cc1ccc(-n2nc3ccc(N)cc3n2)cc1C	hcDAF12 agonist 5.8
COC(=O)CCC(=O)c1oc2ccccc2c1NC(=O)CCCN1C(=O)c2ccccc2C1=O	none
COc1ccc(Cl)cc1N(C(C)=O)c1nc(C)cc(C)c1C#N	hcDAF12 agonist 5.9, DAX1 inh-1 5.1
Cc1ccc(C(=O)Oc2ccc(/C=C3\C(=N)N4N=C(N5CCOCC5)SC4=NC3=O)cc2)cc1	hgDAF12 agonist 12.1
Cn1c2ccccc2c2cc(C(=O)O)ccc21	hcDAF12 agonist 5.9
COc1cc(-c2cnc3c(NC=O)cc(-c4ccccc4)cn23)cc(OC)c1OC	DAX1 inh-2 4.2 (no result: DAX1 inh-1)
O=C(c1ccccc1Cl)c1c(O)c2ccccc2oc1=O	DAX1 inh-1 5.6
Cc1nnc(C)n1N=Cc1ccc(Cl)c([N+](=O)[O-])c1	none (no result: DAX1 inh-1)
Cc1cccc(NC(=O)c2cccnc2)c1	SMARCA2 act 7.8
COc1ccc(S[C@]2(C(=O)NCCc3ccccc3)CC(=O)N[C@@H]2c2ccc(OC)cc2)cc1	none (no result: DAX1 inh-1)
C=Cn1ccnc1CC(O)c1ccc(OC)cc1 (stereo not given)	DAX1 inh-1 5.8
NC(=O)c1c(N)[nH]c(C(=O)c2ccccc2)c1-c1ccccc1	none (no result: DAX1 inh-1)
CC(=O)Nc1csc2ccccc12	none
O=c1c2ccccc2oc2ccc(-c3ccc4[nH]ccc4c3)cc12	hgDAF12 agonist 10.8, DAX1 inh-2 5.0
CC1CCCN(C(=S)Nc2ccc(Nc3ccccc3)cc2)C1 (stereo not given)	hgDAF12 agonist 10.7, ssDAF-12 act 1.3 (no result: DAX1 inh-1)
COC(=O)[C@@H](CC(C)C)CP(=O)(OC)[C@@H](C)NC(=O)OCc1ccccc1 (stereo not given in full)	none (no result: DAX1 inh-1)
O=C(/C=C/c1ccco1)NC(=S)Nc1ccccn1	DAX1 inh-1 5.9
COC(=O)C1C(c2ccccc2)NC(=O)NC1(O)C(F)(F)Cl (stereo not given)	DAX1 inh-1 4.7
C/C(=N\NC(=O)c1ccccc1[N+](=O)[O-])c1ccc(Br)s1	none
COc1cccc(NC(=O)c2cccc(Cl)c2)c1	hgDAF12 agonist 12
O=C(O)c1cccc(S(=O)(=O)NCC(=O)N2CCN(c3ccccn3)CC2)c1	none (no result: DAX1 inh-1)
C[C@@H]1COc2cc(N3CCCCC3)ccc2S(=O)(=O)N1	none (no result: DAX1 inh-1)
CCOC(=O)c1c(C)c[nH]c1C	none (no result: DAX1 inh-1)

Bioassay records from PubChem BioAssay.
